High-throughput results: PubChem BioAssay, National Center for Advancing Translational Sciences (NCATS)
HT1080-NT tox: kills 2HG-producing HT-1080-NT fibrosarcoma cells; actives 1.6% (n = 360,000); Potency, µM (highest dose often 46.1 µM), for the others: top-dose activity, negative = less viability, most hits filed as cytotoxic; HT-1080-NT fibrosarcoma viability, CellTiter-Glo ATP luminescence, 48 h; AID 686970;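 also: NT is the 2HG producing partner of a matched IDH1 knockdown line; potency is read from the fitted curve at half-maximal effect; 0% = DMSO-treated cells and -100% = media-only wells without cells; nearly all actives have a fitted effect of over 55% in size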
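HT-1080-NT fibrosarcoma cells (2HG-overproducing), 750 cells/well in RPMI with 5% FBS, dosed after 2 h and incubated 48 h at 37C. CellTiter-Glo luminescence normalized to DMSO and no-cell wells; concentration-response curves fitted and classed.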
HT1080 IDH1KD tx: kills HT-1080 cells with IDH1 knockdown. HT-1080 IDH1 knockdown viability, ATP luminescence, 48 h. Potency, µM (series often up to 46.1 µM), for the others: at the highest dose activity, negative = toxicity, most hits filed as cytotoxic. actives 2% (n = 360,000);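 also: potency is read from the fitted curve at half-maximal effect; 0% = DMSO wells and -100% = cell-free medium wells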
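Using the IDH1-knockdown HT-1080 line run in the same batch and compound series as the NT line, viability after 48 h at 37 °C was determined by CellTiter-Glo luminescence and expressed as % activity.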
IL1B secr inh: blocks inflammasome-driven IL-1 beta release; THP-1 LPS/ATP IL-1B secretion, AlphaLISA, 16 h; hits give low values; activity change, % at 57.5 µM; actives 4.7% (n = 360,000); AID 743279; in the data active = activity change below about -50%; inconclusive = mostly about -30% to -49%
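THP-1 cells pretreated 1 hr with compounds (up to 57.5 uM final), then stimulated with LPS (250 ng/mL final) plus ATP (1.25 mM final); secreted IL-1B measured by AlphaLISA after 16 hr, decreased signal indicating inhibition.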
TDP1 cell CPT: DT40-hTDP1 cell growth loss with CPT; Potency, µM (top dose mostly 46.2 µM), for inactives: at the highest dose activity change, negative = growth inhibition, actives largely listed as inhibitors; chicken DT40 Tdp1-/-;hTDP1 cells + 20 nM CPT, ATP luminescence, 48 h; actives 12% (n = 420,000); also: potency is read from the fitted curve at half-maximal effect; nearly all actives have a fitted effect of over 55% in size
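Cell growth measured by CellTiter-Glo luminescence after a minimum 48 h, 37 C compound exposure with 20 nM CPT in Tdp1-knockout DT40 cells stably expressing hTDP1, seeded 400/well; qHTS titration format.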
TDP1 cell noCPT: qHTS for Inhibitors of human tyrosyl-DNA phosphodiesterase 1 (TDP1): qHTS in cells in absence of CPT; actives 15% (n = 420,000); AID 686978, 2013; Potency, µM (top dose mostly 46.2 µM), for inactives: at the highest dose activity change, negative = growth inhibition, actives largely listed as inhibitors; DT40 Tdp1-/- hTDP1 cells, no CPT, ATP luminescence, 48 h; also: potency is read from the fitted curve at half-maximal effect; nearly all actives have a fitted effect of over 55% in size
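DT40 Tdp1-/-;hTDP1 cells, no CPT (DMSO vehicle only), 400 cells/well; compounds pin-transferred; ≥48 hr, 37 °C; CellTiter-Glo 30 min RT dark, luminescence read.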
The depositor's hits bear a star. Sampled rows, rich in hits. Any-hit rate of the full collection: about 19%. Unless noted, calls follow the shape of the dose curve; as a rule, active = well fitted curve in the direction sought with a large enough effect; inconclusive = small, poorly fitted or top-dose-only effect, or another doubt; inactive = no such curve, though single readings can be large; an effect the other way counts as inactive or inconclusive. Unless noted, % is scaled to controls: 0 for no effect and ±100 for the full control effect.

What do the screens show for `Cc1noc(/C=C/N(C)C)c1S(=O)(=O)N1CCN(c2ccccc2)CC1`?
HT1080-NT tox: -10.1%; HT1080 IDH1KD tx: inconclusive; IL1B secr inh: -14.1; TDP1 cell CPT: -26.3%; TDP1 cell noCPT: inconclusive

How did Cc1cccc(NC(=S)N(CCN2CCOCC2)Cc2cc3cc4c(cc3[nH]c2=O)OCCO4)c1 do in these assays?
HT1080-NT tox: -4.6%; HT1080 IDH1KD tx: -12.4%; IL1B secr inh: -28.3; TDP1 cell CPT: inconclusive; TDP1 cell noCPT: 16.4µM*

Results for COCCN1CCn2c(nc3cc(NC(C)=O)ccc32)C1 ?
HT1080-NT tox: 14.0%; HT1080 IDH1KD tx: 16.0%; IL1B secr inh: 14.9; TDP1 cell CPT: 10.4%; TDP1 cell noCPT: 7.9%

Results for CCOc1ccc(-n2cc(C(=O)Nc3cccc(C)n3)c3cc(OC)c(OC)cc3c2=O)cc1 ?
HT1080-NT tox: -3.6%; HT1080 IDH1KD tx: -6.5%; IL1B secr inh: -11.1; TDP1 cell CPT: inconclusive; TDP1 cell noCPT: 25.9µM*

How did CC(=O)Nc1ccc(NC(=O)c2ccc(S(=O)(=O)N(C)c3ccccc3)cc2)cc1 do in these assays?
HT1080-NT tox: -3.5%; HT1080 IDH1KD tx: 1.7%; IL1B secr inh: 0.0; TDP1 cell CPT: inconclusive; TDP1 cell noCPT: inconclusive

What do the screens show for `C[C@@H](NC(=O)[C@@H]1CCCN1C(=O)[C@@H]1CCCN1C(=O)c1cccc2ccccc12)c1ccccc1`?
HT1080-NT tox: -2.3%; HT1080 IDH1KD tx: 2.3%; IL1B secr inh: 10.7; TDP1 cell CPT: inconclusive; TDP1 cell noCPT: inconclusive

How did Cc1ccc(CN(C)c2nc(-c3cccnc3)nc3ccccc23)o1 do in these assays?
HT1080-NT tox: -29.8%; HT1080 IDH1KD tx: -12.7%; IL1B secr inh: -27.7; TDP1 cell CPT: inconclusive; TDP1 cell noCPT: 16.4µM*

How did c1ccc(CNc2nc3c(-c4ccccc4)nnn3c3ccccc23)cc1 do in these assays?
TDP1 cell CPT: -6.4%; TDP1 cell noCPT: inconclusive

Results for COc1cc(C(=O)OC2CC3CCC2(C)C3(C)C)ccc1OC(C)=O (stereo unspecified) ?
HT1080-NT tox: 0.7%; HT1080 IDH1KD tx: -9.2%; IL1B secr inh: -8.9; TDP1 cell CPT: -10.3%; TDP1 cell noCPT: inconclusive

Results for COc1ccc(CCNC(=O)CN2C(=O)c3ccccc3S2(=O)=O)cc1 ?
HT1080-NT tox: -0.1%; HT1080 IDH1KD tx: -7.8%; IL1B secr inh: -3.2; TDP1 cell CPT: 2.9%; TDP1 cell noCPT: -0.2%

Results for COc1ccc(S(=O)(=O)N2CCOC23CCN(S(=O)(=O)c2ccc(Cl)cc2)CC3)cc1 ?
HT1080-NT tox: 8.1%; HT1080 IDH1KD tx: -0.7%; IL1B secr inh: -6.8; TDP1 cell CPT: inconclusive; TDP1 cell noCPT: inconclusive

What do the screens show for `Cc1ccc(Cl)cc1NC(=S)NCCCSC1CCCCC1`?
HT1080-NT tox: -29.8%; HT1080 IDH1KD tx: 18.4µM*; IL1B secr inh: -100.6*; TDP1 cell CPT: inconclusive; TDP1 cell noCPT: 18.4µM*

Results for O=C(CCC(=O)c1ccccc1)Nc1ccccc1OC(F)F ?
HT1080-NT tox: 23.1%; HT1080 IDH1KD tx: 11.9%; IL1B secr inh: -12.0; TDP1 cell CPT: -2.6%; TDP1 cell noCPT: 14.2%

What do the screens show for `Cc1noc(/C=C/c2cccs2)c1S(=O)(=O)N1CCC(C(=O)Nc2ccc(F)c(Cl)c2)CC1`?
TDP1 cell CPT: 13µM*; TDP1 cell noCPT: 14.6µM*

Results for COc1ccc(S(=O)(=O)N2CCOCC2)cc1NC(=O)CN1CCCC1 ?
HT1080-NT tox: 8.6%; HT1080 IDH1KD tx: 11.4%; IL1B secr inh: 14.8; TDP1 cell CPT: 10.1%; TDP1 cell noCPT: 11.7%

What do the screens show for `CC1=NN(c2ccccc2)C(=O)/C1=C/N(C)C`?
HT1080-NT tox: -10.8%; HT1080 IDH1KD tx: -5.8%; IL1B secr inh: 9.0; TDP1 cell CPT: inconclusive; TDP1 cell noCPT: 4.3%

What do the screens show for `Cc1cc(Cl)c2oc(C(=O)N(C)CCCN3CCOCC3)c(C)c2c1`?
HT1080-NT tox: -29.0%; HT1080 IDH1KD tx: -3.8%; IL1B secr inh: 0.0; TDP1 cell CPT: inconclusive; TDP1 cell noCPT: 16.4µM*

What do the screens show for `CCOc1ccccc1/C=N/Nc1ccnc(=O)[nH]1`?
HT1080-NT tox: -15.5%; HT1080 IDH1KD tx: -0.5%; IL1B secr inh: 32.7; TDP1 cell CPT: 5.17µM*; TDP1 cell noCPT: 2.91µM*

Results for O=C(COc1ccccc1Cl)Nc1ccccc1C(=O)N1CCCCC1 ?
HT1080-NT tox: -1.5%; HT1080 IDH1KD tx: -5.8%; IL1B secr inh: -9.5; TDP1 cell CPT: inconclusive; TDP1 cell noCPT: 16.4µM*

Results for Cc1ccc(C(=O)Nc2nc(-c3nnn(-c4cccc(Cl)c4C)c3C)ns2)cc1C ?
TDP1 cell CPT: 25.9µM*; TDP1 cell noCPT: 18.4µM*

Results for COc1ccc(C(CCNCc2ccc(N(C)C)cc2)C(C)C)cc1 (stereo unspecified) ?
HT1080-NT tox: 18.4µM*; HT1080 IDH1KD tx: inconclusive; IL1B secr inh: -100.3*; TDP1 cell CPT: 7.31µM*; TDP1 cell noCPT: 7.31µM*

What do the screens show for `Clc1ccc(CN2CCc3c([nH]c4ccccc34)C2)cc1Cl`?
HT1080-NT tox: inconclusive; HT1080 IDH1KD tx: inconclusive; IL1B secr inh: -69.5*; TDP1 cell CPT: inconclusive; TDP1 cell noCPT: 14.6µM*

What do the screens show for `COc1ccc(C(C)(O)c2nc(-c3ccc4c(c3)OCO4)cs2)cc1` (stereo unspecified)?
HT1080-NT tox: -6.2%; HT1080 IDH1KD tx: inconclusive; IL1B secr inh: 42.2; TDP1 cell CPT: inconclusive; TDP1 cell noCPT: inconclusive

What do the screens show for `COc1cc(N(C)C)ccc1/C=C/c1ccnc2ccccc12`?
TDP1 cell CPT: 10µM*; TDP1 cell noCPT: 25.1µM*

How did COc1ccc(/C=C2/SC(=S)N(n3c(C)ccc3C)C2=O)cc1 do in these assays?
HT1080-NT tox: 5.0%; HT1080 IDH1KD tx: -0.8%; IL1B secr inh: -8.4; TDP1 cell CPT: inconclusive; TDP1 cell noCPT: 14.6µM*

How did Cc1cc(Nc2cccc(F)c2)n2nc(-c3ccco3)nc2n1 do in these assays?
TDP1 cell CPT: 18.4µM*; TDP1 cell noCPT: inconclusive

Results for COc1cccc(C(C)(O)c2nc(-c3cc(F)cc(F)c3)cs2)c1 (stereo unspecified) ?
HT1080-NT tox: 23.1µM*; HT1080 IDH1KD tx: inconclusive; IL1B secr inh: -15.5; TDP1 cell CPT: inconclusive; TDP1 cell noCPT: 23.1µM*

How did COc1ccc2cc(C(=O)C3CCCN(C(=O)c4csnn4)C3)ccc2c1 (stereo unspecified) do in these assays?
HT1080-NT tox: 14.6%; HT1080 IDH1KD tx: 11.9%; IL1B secr inh: -0.9; TDP1 cell CPT: -19.9%; TDP1 cell noCPT: inconclusive

How did CCCCCCN1CC(O)=C(c2ccccc2)C1=N do in these assays?
HT1080-NT tox: 10.4%; HT1080 IDH1KD tx: 12.4%; IL1B secr inh: 10.3; TDP1 cell CPT: -3.9%; TDP1 cell noCPT: -1.4%
